This note sets out measurements from PubChem BioAssay (NCATS).

Results filed as inconclusive are left out. Unmarked numbers belong to inactive results. Active and inactive are the calls of the source. Unless noted, the call rests on the fitted dose curve.

Cytochrome P450 1A2 (Homo sapiens), sequence (P05177 whole entry, looked up): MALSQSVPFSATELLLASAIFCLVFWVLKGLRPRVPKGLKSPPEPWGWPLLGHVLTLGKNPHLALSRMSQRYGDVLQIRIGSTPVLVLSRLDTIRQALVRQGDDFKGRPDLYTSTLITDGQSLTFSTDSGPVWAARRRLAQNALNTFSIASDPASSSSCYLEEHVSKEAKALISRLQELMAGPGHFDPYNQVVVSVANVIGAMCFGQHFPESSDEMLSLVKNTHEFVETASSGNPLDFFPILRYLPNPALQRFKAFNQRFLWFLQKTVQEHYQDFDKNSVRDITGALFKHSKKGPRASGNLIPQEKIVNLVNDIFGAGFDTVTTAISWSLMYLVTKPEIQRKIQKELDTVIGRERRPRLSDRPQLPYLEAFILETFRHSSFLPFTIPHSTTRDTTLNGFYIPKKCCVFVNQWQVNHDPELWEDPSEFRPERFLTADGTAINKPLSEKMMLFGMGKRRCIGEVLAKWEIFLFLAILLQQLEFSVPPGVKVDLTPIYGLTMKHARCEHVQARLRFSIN

Tested on in the first assay: not listed separately
Description: AP1 Signaling Pathway (AID 357; active means well fitted curve in either direction with a large enough effect, not every such curve was filed as active; further: on the % scale 0 is the no-effect control and ±100 the full control effect). To be noted: ME-180 AP-1-bla reporter, EGF-induced, beta-lactamase ratio, 5 h; series mostly up to 17.2 µM; activity change, negative = inhibition: at the top concentration. The procedure, abridged: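 ME-180 cells with beta-lactamase reporter under AP-1 response element, stimulated with EC50 EGF; compounds tested in titration series, 5 h at 37 °C. CCF4 substrate added 2.5 h at room temperature; 460/530 nm emission ratio gave %activity and AC50.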
For the molecule `COc1ccc2c(OC)c3ccoc3nc2c1OC`, the “activity change, negative = inhibition” value was -3.43%.

As for `O=C1NC(=O)C(c2cn(-c3ccccc3)nc2-c2ccc(F)cc2)N1` (centres undefined), the “activity change, negative = inhibition” value was -27.4%.

With `Cc1ccccc1CN1C2=NCCN2C(=O)C2=C1CCN(Cc1ccccc1)C2`, the “activity change, negative = inhibition” value was 4.7% [at 7.69 µM].

The next assay addresses Cytochrome P450 1A2 (Homo sapiens) (UniProt P05177). Description: p450-cyp1a2 (AID 410). Further: potency means the concentration at half of the fitted maximal effect.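 On activity change, negative = inhibition: -100% = full effect of reference inhibitor.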 Conditions: recombinant CYP1A2, luciferin-ME demethylation, luminescence; series mostly up to 25.6 µM; activity change, negative = inhibition: at the top concentration. The procedure, abridged: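 20nM CYP1A2 with 100uM Luciferin-ME (at Km) in 100mM KPO4; compound preincubated 10 min, NADPH regeneration added, 60 min at room temperature. Luciferin quantified by luminescence after detection reagent; normalized to 57 uM furafylline.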
Take `COc1ccc2c(OC)c3ccoc3nc2c1OC`: the Potency is 0.0794 µM (active).

Consider `COc1ccc(C[C@H](N)C(=O)N[C@@H]2[C@H](O)[C@H](n3cnc4c(N(C)C)ncnc43)O[C@@H]2CO)cc1`, for which the “activity change, negative = inhibition” value is -12%.

As to `Cc1ccccc1CN1C2=NCCN2C(=O)C2=C1CCN(Cc1ccccc1)C2`, the “activity change, negative = inhibition” value is -3% [at 11.4 µM].

Tested on in the next assay: not listed separately
Description: Cell Viability - BJ (AID 421).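 Further: potency means the concentration at half of the fitted maximal effect; cells exposed to compound for 40 hours at 37 °C before readout.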 To be noted: BJ fibroblast viability, qHTS. The procedure, abridged:
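Quantitative HTS: ATP depletion in BJ cells after 40 hr compound exposure in complete culture medium, detected with CellTiter-Glo; AC50 from standard Hill fits.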
A general note: qHTS replaces the single test concentration by a dilution series.
`Nc1ccccc1N`: the Potency is greater than 92 µM.

For the molecule `Cc1ccc(N)cc1O`, the Potency was greater than 92 µM.

Turning to `CC(=O)O[C@@H]1CC(C)=C2[C@H]1[C@H](C)CC[C@H]2/C=C(\C)C(=O)O`, the Potency is greater than 92 µM.

Tested on in the next assay: not listed separately
The experiment in a line: Cell Viability - Hek293 (AID 427;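 active means compounds whose dose-response curve shows a full or clear partial loss of cell viability, called from curve shape rather than a numeric limit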;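 further: potency means the concentration at half of the fitted maximal effect; cells exposed to compound for 40 hours at 37 °C before reading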). Conditions: qHTS. The text has this:
NIH Chemical Genomics Center [NCGC]
NIH Molecular Libraries Screening Centers Network [MLSCN]
National Institutes of Environmental Health Sciences [NIEHS]
National Toxicology Program [NTP]
We have developed a 1536-well cell-based assay for quantitative high throughput screening (qHTS) against a number of cell lines to determine in vitro cytotoxicity of small molecules. This particular assay uses the Hek 293 cell line which is derived from human embryonic kidney cells (transformed with adenovirus).
NCGC Assay Protocol Summary:
The CellTiter-Glo luminescent cell viability assay (Promega) is a homogeneous method to measure the number of viable cells in culture. The end point readout of this assay is based on quantitation of intracellular ATP, an indicator of metabolic activity, using the luciferase reaction. Luciferase catalyzes the oxidation of beetle Luciferin to oxyluciferin and light in the presence of ATP. The luminescent signal is proportional to amount of ATP present.
Using the CellTiter-Glo luminescent cell viability assay, the amount of cellular ATP was measured in the Hek293 cell line with complete culture medium following compound treatment for 40 hours. The assay was performed in opaque white Kalypsys 1536-well plates. In the screen, tamoxifen and doxorubicin were used as positive controls. Library compounds were measured for their ability to cause acute toxicity in the cell line, as reflected by a decrease in intracellular ATP levels, in a concentration-dependent manner. Data were normalized to the controls for basal activity (DMSO only) and 100% inhibition (100 uM tamoxifen). AC50 values were determined from concentration-response data modeled with the standard Hill equation.
qHTS protocol fo CellTiter Glo Hek 293 cellular assay
[Step] [Parameter] [Value] [Description]
2. Time; 5 hr; 37 °C incubation
4. Controls; 23 nL; Tamoxifen 0.34 uM to 100 uM & Doxorubicin 0.02 nM to 100 uM
5. […]
8. Detection; Luminescence; Viewlux plate reader
Keywords: cell viability, cytotoxicity, Hek293 cell line, luminescence, NTPHTS, NTPHTS_NCGC, NIEHS, EPA, DSSTox, MLSMR, MLSCN, NIH Roadmap, qHTS, NCGC
In the case of `Nc1ccccc1N`, the Potency is greater than 92 µM.

In the case of `Cc1ccc(N)cc1O`, the Potency is greater than 92 µM.

`CC(=O)O[C@@H]1CC(C)=C2[C@H]1[C@H](C)CC[C@H]2/C=C(\C)C(=O)O`: the Potency is greater than 92 µM.

Tested on in a further assay: not listed separately
Description: Cell Viability - HepG2 (AID 433).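 Further: potency means the concentration at half of the fitted maximal effect; potency for ATP loss meaning cytotoxicity.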 Conditions: qHTS. The procedure, abridged:
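HepG2 hepatocellular carcinoma cells (1500/well) were treated with compounds for 40 h at 37 °C in complete medium; intracellular ATP was read by CellTiter-Glo luminescence. Data were normalized to DMSO and 100 uM tamoxifen, and AC50 came from Hill fits.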
Turning to `Nc1ccccc1N`, the Potency is greater than 92 µM.

For `Cc1ccc(N)cc1O`, the Potency was greater than 92 µM.

On to `CC(=O)O[C@@H]1CC(C)=C2[C@H]1[C@H](C)CC[C@H]2/C=C(\C)C(=O)O`, for which the Potency is greater than 92 µM.

Tested on in another assay: not listed separately
The experiment in a line: Cell Viability - MRC5 (AID 434).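 Further: potency means the concentration at half of the fitted maximal effect; potency reflects cytotoxicity seen as loss of intracellular ATP.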 Conditions: MRC5 lung fibroblast viability, qHTS. The procedure, abridged:
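MRC5 normal human lung fibroblasts (1500/well) were treated with compounds for 40 hr at 37 °C in complete medium, and viable cells were measured as intracellular ATP by CellTiter-Glo luminescence. AC50 came from Hill fits, normalized to DMSO and 100 uM tamoxifen.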
As for `Nc1ccccc1N`, the Potency is greater than 92 µM.

As to `Cc1ccc(N)cc1O`, the Potency is greater than 92 µM.

In the case of `CC(=O)O[C@@H]1CC(C)=C2[C@H]1[C@H](C)CC[C@H]2/C=C(\C)C(=O)O`, the Potency is greater than 92 µM.

Tested on in the next assay: not listed separately
The experiment in a line: Cell Viability - SK-N-SH (AID 435).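 Further: potency means the concentration at half of the fitted maximal effect; compound exposure lasted 40 h at 37 °C.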 Conditions: SK-N-SH neuroblastoma cell viability qHTS. The procedure, abridged:
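SK-N-SH human neuroblastoma cells (1500/well) were exposed to compounds in complete medium for 40 h at 37 °C, and intracellular ATP was then measured by CellTiter-Glo luminescence. AC50 was taken from Hill fits, normalized to DMSO and 100 uM tamoxifen.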
In the case of `Nc1ccccc1N`, the Potency is greater than 92 µM.

For the molecule `Cc1ccc(N)cc1O`, the Potency is greater than 92 µM.

For the molecule `CC(=O)O[C@@H]1CC(C)=C2[C@H]1[C@H](C)CC[C@H]2/C=C(\C)C(=O)O`, the Potency was greater than 92 µM.

Tested on in another assay: not listed separately
Description: NFAT Signaling Pathway (AID 444; active means well fitted curve in either direction with a large enough effect, not every such curve was filed as active;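 further: carbachol stimulus at about its EC50 of 1 µM final; on the % scale 0 is the no-effect control and ±100 the full control effect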). Conditions: Jurkat NFAT-bla M1, carbachol, beta-lactamase ratio, 5 h; series mostly up to 17.2 µM; activity change, negative = inhibition: at the top concentration. The procedure, abridged:
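Jurkat cells carrying an NFAT-driven β-lactamase reporter and co-transfected muscarinic M1 receptor were treated with compound plus carbachol (1 uM final, an EC50 level) for 5 h at 37 °C. CCF4 loading followed for 1 h at RT; 460/530 nm ratio gave %activity.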
`COc1ccc2c(OC)c3ccoc3nc2c1OC`: the “activity change, negative = inhibition” value was 5.89%.

Regarding `O=C1NC(=O)C(c2cn(-c3ccccc3)nc2-c2ccc(F)cc2)N1` (centres undefined), the “activity change, negative = inhibition” value is -26.1%.

Regarding `Cc1ccccc1CN1C2=NCCN2C(=O)C2=C1CCN(Cc1ccccc1)C2`, the “activity change, negative = inhibition” value is 9.32% [at 7.69 µM].
